Compound activity deposited in PubChem by National Center for Advancing Translational Sciences (NCATS).
KDM4E inh: qHTS Assay for Inhibitors of Human Jumonji Domain Containing 2E (JMJD2E); Lysine-specific demethylase 4E (Homo sapiens), B2RXH2; JMJD2E catalytic domain, FDH-coupled NADH fluorescence (FDH is formaldehyde dehydrogenase); Potency, µM (top dose mostly 57.1 µM), hits mostly inhibitors; 1.6% of 230,000 active; AID 2147, 2009; note: nearly all actives have a fitted effect of over 50% in size
HPGD block: qHTS Assay for Inhibitors of HPGD (15-Hydroxyprostaglandin Dehydrogenase). purified HPGD, NADH fluorescence kinetic, PGE2 substrate. Potency, µM, usual class: inhibitors. 15-hydroxyprostaglandin dehydrogenase [NAD(+)] (Homo sapiens), P15428. AID 894, 2007. 4.3% of 150,000 active
Target sequence (P15428 whole entry, looked up): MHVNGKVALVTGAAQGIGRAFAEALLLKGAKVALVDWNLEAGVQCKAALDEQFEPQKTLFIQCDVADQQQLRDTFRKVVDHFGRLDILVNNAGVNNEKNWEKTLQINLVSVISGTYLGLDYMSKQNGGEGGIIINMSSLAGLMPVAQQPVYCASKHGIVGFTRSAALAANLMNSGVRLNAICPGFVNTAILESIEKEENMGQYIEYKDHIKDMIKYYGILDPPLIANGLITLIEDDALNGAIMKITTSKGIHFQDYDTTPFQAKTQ
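NADH formation kinetics: reaction with 30 uM PGE2 and 1 mM NAD+ (final), 20 nM enzyme, Tris-HCl pH 8 with Tween 20, after 15 min compound preincubation at room temperature. Fluorescence change, last versus first of five reads.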
PNC inhibitor: High Content Assay for Compounds that inhibit the Assembly of the Perinucleolar Compartment | PC3M PTB-GFP, PNC prevalence imaging, 16 h; stronger effect = lower value | activity change (PNC), negative = inhibition, % at 10 µM | 3.1% of 140,000 active | AID 2417, 2010;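 active = readout at or below -70, meaning at least 70% loss of cells showing the perinucleolar compartment, a nuclear body marking cancer cells; inconclusive = readout between -30 and a set limit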
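PC3M cells stably expressing PTB-GFP, 750–1000 cells/well, treated 16 h at 37 °C with compound (23 nl of library stock), in duplicate. After paraformaldehyde fixation and Hoechst stain, imaged at 20x; PNC prevalence scored by image analysis.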
ALDH1A1 inh: qHTS Assay for Inhibitors of Aldehyde Dehydrogenase 1 (ALDH1A1); Aldehyde dehydrogenase 1A1 (Homo sapiens), P00352; Purified ALDH1A1, NADH fluorescence, propionaldehyde substrate; Potency, µM (doses to about 75.3 µM), hits mostly inhibitors; 7.3% of 220,000 active; AID 1030, 2008
Target sequence (P00352 whole entry, looked up): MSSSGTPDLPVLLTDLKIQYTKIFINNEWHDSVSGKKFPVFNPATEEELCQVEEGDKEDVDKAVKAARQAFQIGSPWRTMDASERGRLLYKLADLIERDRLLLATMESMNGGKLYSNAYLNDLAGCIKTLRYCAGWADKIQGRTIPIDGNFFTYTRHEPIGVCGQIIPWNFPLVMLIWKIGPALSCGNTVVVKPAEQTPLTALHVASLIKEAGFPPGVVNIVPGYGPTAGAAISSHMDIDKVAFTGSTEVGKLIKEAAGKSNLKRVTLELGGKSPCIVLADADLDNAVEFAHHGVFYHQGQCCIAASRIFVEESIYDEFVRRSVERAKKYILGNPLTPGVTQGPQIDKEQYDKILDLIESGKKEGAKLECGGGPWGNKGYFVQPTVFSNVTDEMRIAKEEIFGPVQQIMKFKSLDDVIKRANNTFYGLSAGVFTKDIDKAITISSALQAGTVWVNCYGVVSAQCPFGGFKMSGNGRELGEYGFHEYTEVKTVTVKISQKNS
Of the large screens only hits and unclear results are named; the others gave an inactive call; ! = not confirmed by another sample. Only some compounds are listed: those with a hit (about 11% of all), similar ones and a draw of the others. Unless noted, calls come from the whole dose curve; as a rule, active = well fitted inhibition curve with a large enough effect (not every such curve was filed as active); inconclusive = small, poorly fitted or top-dose-only effect, or another doubt; inactive = no such curve, though single readings can be large or run the other way.

O=C(CSc1nccc(=O)[nH]1)NCc1ccco1	none (no result: HPGD block, PNC inhibitor)
O=C(COC(=O)CCCN1C(=O)c2cccc3cccc(c23)C1=O)Nc1cccc(C(F)(F)F)c1	KDM4E inh inconclusive, HPGD block inconclusive, PNC inhibitor -106.0, ALDH1A1 inh inconclusive
Cc1cc(C(=O)N/N=C2\CC(=O)CC(C)(C)C2)c(C)n1-c1ccccc1	PNC inhibitor -95, ALDH1A1 inh inconclusive
CC[C@](N)(C(=O)O)C(C)C	none (no result: KDM4E inh, PNC inhibitor)
Cc1[nH]c2ccccc2c1C(=O)COC(=O)c1ccc([N+](=O)[O-])s1	ALDH1A1 inh 11µM (no result: HPGD block, PNC inhibitor)
CCc1ccc(-c2cc(C(=O)Nn3cnnc3)c3ccccc3n2)cc1	KDM4E inh inconclusive, PNC inhibitor -82, ALDH1A1 inh inconclusive
COc1ccc(C(=O)Nc2ccccc2C(=O)N2CCCCC2C)cc1 (stereo unspecified)	none (no result: HPGD block, PNC inhibitor)
CC(=O)c1ccc(N2CCN(c3ccc(S(=O)(=O)NCCCN(C)C)cc3[N+](=O)[O-])CC2)cc1	ALDH1A1 inh 19µM (no result: HPGD block, PNC inhibitor)
COc1ccc2c(c1)C(=O)[C@H](OC(=O)Nc1ccc(OC(F)F)cc1)[C@@H](c1ccc(OC)c(Br)c1)O2	KDM4E inh inconclusive (no result: PNC inhibitor)
C=CCSc1nc(C)cc(/C=C\c2ccccc2)c1C#N	KDM4E inh inconclusive, ALDH1A1 inh inconclusive
COc1ccc(C2=NOC(C(=O)Nc3cccnc3)C2)cc1 (stereo unspecified)	PNC inhibitor -101.9
COc1cccc(C(=O)NCCC2=CCCCC2)c1OC	ALDH1A1 inh inconclusive
Cc1cc(C)c2nc(SCC(=O)NCCC3=CCCCC3)cc(C)c2c1	PNC inhibitor inconclusive
CCn1nc(CC(=O)Nc2nnc(CC(=O)N3CCCCC3)s2)c2ccccc2c1=O	HPGD block 22µM
CC(=O)Nc1ccc(CN2CCCC(C(=O)c3ccc(C(F)(F)F)cc3)C2)cc1 (stereo unspecified)	none (no result: HPGD block, PNC inhibitor)
CC(c1ccccc1)C1CC(=O)N(Cc2ccco2)C1=O (stereo unspecified)	PNC inhibitor inconclusive, ALDH1A1 inh 8.9µM
CCc1ccccc1NC1Nc2cc(C)nn2S1 (stereo unspecified)	ALDH1A1 inh inconclusive (no result: HPGD block, PNC inhibitor)
COCCn1c(=O)c2cc3c(=O)n(CCOC)c(=O)c3cc2c1=O	ALDH1A1 inh 18µM
O=[N+]([O-])c1ccc(N2CCN(C(=S)NC3CCCCC3)CC2)cc1	ALDH1A1 inh 5µM
Cc1ccc(/C=C/C(=O)N2CCCN(C(=O)/C=C/c3ccc(C)cc3)CC2)cc1	PNC inhibitor inconclusive
Cc1cc(=O)oc2cc(OCC(=O)OCc3nnc(-c4ccccc4)o3)ccc12	KDM4E inh inconclusive, HPGD block inconclusive, PNC inhibitor -86, ALDH1A1 inh inconclusive
Nc1nc(-c2cccs2)c(CC(=O)O)s1	ALDH1A1 inh inconclusive (no result: HPGD block, PNC inhibitor)
O=C(Nc1nnc(SCc2ccc(F)cc2)s1)c1ccc2c(c1)C(=O)N(c1ccccc1Cl)C2=O	ALDH1A1 inh 1.26µM (no result: HPGD block, PNC inhibitor)
Cc1ccc(C(=O)N2CCC3(CC2)Oc2ccc(F)cc2C(=O)C32CC(c3cccnc3)=NO2)s1 (stereo unspecified)	none (no result: HPGD block, PNC inhibitor, ALDH1A1 inh)
CC#C[C@@]1(O)CC[C@H]2[C@@H]3CCC4=CC(=O)CCC4=C3[C@H](c3ccc(N(C)C)cc3)C[C@]21C	none (no result: PNC inhibitor)
COC(=O)c1cccc(NC(=S)NCCC2=CCCCC2)c1	HPGD block inconclusive, ALDH1A1 inh 28µM
CSc1ccc(S(=O)(=O)NCc2ccccc2)cc1	ALDH1A1 inh inconclusive
O=C(N/N=C\c1ccc(F)cc1)c1cc(OCC(F)(F)F)ccc1OCC(F)(F)F	PNC inhibitor -87
CN=c1scc(-c2ccc([N+](=O)[O-])cc2)n1/N=C/c1ccco1	none (no result: HPGD block, PNC inhibitor)
COc1cc(NC(=O)c2ccc(COCC(F)(F)F)cc2)cc(OC)c1OC	none
Cc1cc(CN(C)C(=O)c2cc(COc3ccc(F)cc3Cl)on2)n[nH]1	none (no result: HPGD block, PNC inhibitor)
Cc1ccc(-n2nnc3c(=O)n(Cc4cccc(C)c4)cnc32)cc1	HPGD block 4µM
Cc1c(NC2=NC(C)(C)Cc3ccccc32)c(=O)n(-c2ccccc2)n1C	PNC inhibitor -88
O=C(c1cnn2c1NC(c1ccco1)CC2C(F)(F)F)N1CCN(c2cccc(Cl)c2)CC1 (stereo unspecified)	ALDH1A1 inh 3.2µM
N#CCCn1c(=O)n(CCC#N)c2ccccc21	none (no result: HPGD block, PNC inhibitor)
COc1ccc(C(c2c(O)nc(SC)n(C)c2=O)c2c(O)nc(SC)n(C)c2=O)cc1O	PNC inhibitor inconclusive, ALDH1A1 inh 14µM
Cc1ccc(S(=O)(=O)N2CCN(C(=O)CSc3nnnn3C)CC2)c(C)c1	ALDH1A1 inh 25µM (no result: HPGD block, PNC inhibitor)
O=C(COC(=O)C1CC2C=CC1C2)Nc1cccc(S(=O)(=O)N2CCCCC2)c1 (stereo unspecified)	ALDH1A1 inh inconclusive
Fc1ccc(N=c2ssnc2Cl)c(F)c1	KDM4E inh inconclusive, ALDH1A1 inh 2.51µM (no result: HPGD block, PNC inhibitor)
COc1cccc(-n2c(COc3ccccc3C)nnc2SCC(=O)O)c1	PNC inhibitor inconclusive
CCN(CC)S(=O)(=O)c1ccc(-c2nnc(SCC(=O)Nc3ccc4c(c3)OCO4)o2)cc1	PNC inhibitor inconclusive, ALDH1A1 inh inconclusive
CCCCCCN1C=CC(=C2C(=O)c3ccccc3C2=O)C=C1	none (no result: HPGD block, PNC inhibitor)
CCCCn1c(NCc2ccncc2)nc2ccccc21	none (no result: HPGD block, PNC inhibitor)
Cc1nc2ccccc2c(=O)n1NC(=O)c1cccc([N+](=O)[O-])c1	none (no result: HPGD block, PNC inhibitor)
COc1cc(-c2nn3c(-c4ccco4)nnc3s2)cc(OC)c1OC	none
CS(=O)(=O)N1CCc2cc(C(=O)N3CCOCC3)ccc21	none
Cc1ccc(C)n1Cc1ccc(C(=O)O)cc1	KDM4E inh 4.5µM, ALDH1A1 inh inconclusive
CN1CCN(Cc2nc3cccc4c3c([n+]2[O-])-c2ccccc2-4)CC1	none (no result: KDM4E inh, PNC inhibitor)
O=C(CCC(=O)N(CC(=O)NC1CCCC1)C1CCCC1)Nc1ccccn1	none
O=C(CCl)N(c1ccc(Cl)cc1)c1c[nH]c2ccccc12	ALDH1A1 inh 7.1µM
C/C(=N\Nc1cccc(C(F)(F)F)c1)c1ccc(O)cc1	ALDH1A1 inh 20µM (no result: HPGD block, PNC inhibitor)
CCSc1nc(O)c(C2OC(=O)c3c2ccc(OC)c3OC)c(=O)n1CC (stereo unspecified)	KDM4E inh inconclusive, PNC inhibitor -122 (no result: HPGD block)
O=C(/C(=C/O)N=Nc1ccccc1Cl)c1ccccc1	ALDH1A1 inh 7.9µM (no result: HPGD block, PNC inhibitor)
CCOC(=O)c1sc(=S)n(-c2ccc3c(c2)OCO3)c1N	HPGD block 7.9µM, ALDH1A1 inh 10µM
COC(=O)CCCC1=CC2=CC(=O)C(C)(OC(=O)c3cccs3)C(=O)C2=CN1C(CO)CO (stereo unspecified)	none (no result: PNC inhibitor)
O=C1c2ccccc2NC(c2ccc(-c3ccc(Br)cc3)o2)N1O (stereo unspecified)	KDM4E inh inconclusive
Cc1ccc(-c2ccc(/C=C3\SC(N4CCOCC4)=NC3=O)o2)cc1	ALDH1A1 inh inconclusive (no result: HPGD block, PNC inhibitor)
CCOC(=O)Cn1c(=N)n(CCOc2ccc(Br)cc2)c2ccccc21	none (no result: HPGD block, PNC inhibitor)
COC(=O)COc1cccc(NC(=O)c2cccs2)c1	PNC inhibitor -118
CCCC/C=C/C(NC(=O)c1ccc(C(F)(F)F)cc1)c1ccccc1 (stereo unspecified)	none (no result: PNC inhibitor)
c1coc(-c2nc(-c3ccco3)c(-c3ccco3)nc2-c2ccco2)c1	KDM4E inh inconclusive, HPGD block inconclusive, ALDH1A1 inh inconclusive
CSc1ccccc1NC(=O)c1noc2c1CCC2	HPGD block inconclusive, PNC inhibitor inconclusive, ALDH1A1 inh 25.1µM
C=CCNC(=O)CN(c1ccc(F)cc1)S(=O)(=O)c1ccc(OC)cc1	none
O=C1c2ccccc2C(O)(O)[C@@]1(O)[C@]1(O)C(=O)c2ccccc2C1(O)O	ALDH1A1 inh 0.25µM (no result: KDM4E inh, PNC inhibitor)
Cc1ccc(/C=N/NC(=O)c2cccc(S(=O)(=O)N3CCOCC3)c2)o1	none (no result: HPGD block, PNC inhibitor)
